Source: PubChem BioAssay (National Center for Advancing Translational Sciences (NCATS))
Six1-Eya2 inh = inhibitors of human Six1/Eya2 interaction. AID 651725. actives 0.56% (n = 360,000). Q15475+O00167. AlphaScreen GST-Six1/His-Eya2 binding, biochemical; stronger effect = lower value. activity change, % (concentration not given with the values); in the data active = activity change below about -65%; inconclusive = mostly about -30% to -63%; note: % is set by controls: 0 for no effect and ±100 for the full control effect
Target sequence (O00167 whole entry, looked up): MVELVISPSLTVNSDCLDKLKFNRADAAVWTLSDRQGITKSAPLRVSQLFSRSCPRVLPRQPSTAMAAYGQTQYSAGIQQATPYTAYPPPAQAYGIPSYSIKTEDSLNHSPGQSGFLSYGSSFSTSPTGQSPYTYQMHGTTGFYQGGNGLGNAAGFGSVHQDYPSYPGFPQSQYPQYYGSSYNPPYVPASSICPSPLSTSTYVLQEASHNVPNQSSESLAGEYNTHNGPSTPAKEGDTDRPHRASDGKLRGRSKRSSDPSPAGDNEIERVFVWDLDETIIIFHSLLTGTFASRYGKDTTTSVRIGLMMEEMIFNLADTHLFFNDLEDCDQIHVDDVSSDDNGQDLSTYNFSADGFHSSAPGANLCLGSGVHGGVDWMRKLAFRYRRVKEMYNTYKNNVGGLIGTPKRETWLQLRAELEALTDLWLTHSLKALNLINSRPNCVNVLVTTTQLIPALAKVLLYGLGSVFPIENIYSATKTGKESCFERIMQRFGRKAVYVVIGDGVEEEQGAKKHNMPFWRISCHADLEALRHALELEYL
Target sequence (Q15475 whole entry, looked up): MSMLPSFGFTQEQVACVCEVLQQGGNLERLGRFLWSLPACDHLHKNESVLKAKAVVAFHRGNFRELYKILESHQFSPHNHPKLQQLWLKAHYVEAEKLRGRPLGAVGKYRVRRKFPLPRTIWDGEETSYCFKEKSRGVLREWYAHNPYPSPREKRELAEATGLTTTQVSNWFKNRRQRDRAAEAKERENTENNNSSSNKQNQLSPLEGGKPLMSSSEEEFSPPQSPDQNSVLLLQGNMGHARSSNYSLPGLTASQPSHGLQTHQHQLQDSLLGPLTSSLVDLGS
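GST-Six1 + His-Eya2 (5X stock: 250/500 nM); Tris pH 8.0, 300 mM NaCl, 0.05% BSA, 0.02% Tween 20; GSH donor/Ni acceptor beads; 1 h 37 °C dark; AlphaScreen readout.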
p53 reactivator = re-activators of mutant p53 | AID 504706 | H1299 p53-A138V BP100-luciferase reporter, luminescence, 24 h | actives 0.063% (n = 320,000) | Potency, µM (series often up to 92.2 µM), inactives show top-dose activity change, positive = activation, actives largely listed as activators; note: potency is the fitted concentration of half-maximal effect; % of control where 0% means no effect; nearly all actives have a fitted effect of over 45% in size
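p53-null H1299 cells stably carrying temperature-sensitive p53-A138V and a BP100-luciferase reporter were pinned with compounds (4-point, 1:5 series) and held 24 hrs at 37 deg C. Luminescence was read 10 min after detection reagent.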
VP16 counter = counter-screen for ROR gamma inhibitors: Gal4-VP16 reporter | actives 3.5% (n = 310,000) | AID 2546 | Potency, µM (series often up to 53.6 µM), for the others: at the highest dose activity, negative = inhibition, hits mostly inhibitors | Drosophila S2 Gal4-VP16 UAS-luciferase, luminescence, 20 h;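 note: Gal4-VP16 expression switched on by copper sulfate through the metallothionein promoter; potency is the fitted concentration of half-maximal effect; % is set by controls: 0 for no effect and ±100 for the full control effect; nearly all actives have a fitted effect of over 50% in size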
CtBP-E1A inh = CtBP/E1A binding inhibition; actives 0.49% (n = 340,000); activity change, % (no concentration beside the values); AlphaScreen GST-E1A/His-CtBP binding, 1536-well; stronger effect = lower value; in the data active = activity change below about -65%; inconclusive = mostly about -30% to -63%; note: % is set by controls: 0 for no effect and ±100 for the full control effect
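GST-E1A and His-tagged CtBP (125 nM each as 5X stock) were preincubated with pin-transferred compound for 2 h at 37 °C in the dark, then glutathione donor and nickel acceptor beads were added for 1 h before AlphaScreen reading.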
RORg inh = inhibitors of mouse ROR gamma transcriptional activity | P51450 | Drosophila S2 Gal4-RORgamma UAS-luciferase reporter, 20 h | Potency, µM (titrated, usually from 53.6 µM), without a hit: top-dose activity change, negative = inhibition, actives largely listed as inhibitors | actives 5.4% (n = 310,000) | AID 2551; note: potency is the fitted concentration of half-maximal effect; % is set by controls: 0 for no effect and ±100 for the full control effect; nearly all actives have a fitted effect of over 60% in size
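Schneider cells (Drosophila), stable Gal4 DBD–ROR gamma + UAS-luc; 1 hr cmpd preincubation; Cu2+ induction 700 uM final; 20 hr ambient; luminescence.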
An asterisk follows results filed as active; ! = not confirmed by another sample; [ ] = another dose, or the depositor's remark. In the library only some 5.4% were active in any assay of this set; here they are far more common. Unless noted, calls come from the whole dose curve; as a rule, active = well fitted curve in the direction sought with a large enough effect; inconclusive = small, poorly fitted or top-dose-only effect, or another doubt; inactive = no such curve, though single readings can be large; an effect the other way counts as inactive or inconclusive.

Results for CCN1C[C@@H]2[C@@H]3C(=O)N(C)C(=O)[C@@H]3[C@](C)(C1=O)N2C(=O)c1ccc(C(C)(C)C)cc1 ?
Six1-Eya2 inh: 3.4; CtBP-E1A inh: 10.8

What do the screens show for `COc1ccc(C(=O)NC(=S)Nc2ccc([N+](=O)[O-])cc2C)cc1OC`?
Six1-Eya2 inh: -4.4; p53 reactivator: -3.2%; VP16 counter: inconclusive; CtBP-E1A inh: 1.0; RORg inh: 15.8µM*

How did Cc1ccc(-c2nnc3ccc(SCC(=O)Nc4cc(C)on4)nn23)cc1 do in these assays?
Six1-Eya2 inh: -3.2; p53 reactivator: -10.0%; VP16 counter: -14.5%; CtBP-E1A inh: -8.3; RORg inh: 4.6%

What do the screens show for `Oc1[nH]c2c(Cl)cc(Cl)cc2c1N=NC(=S)NCC1CCCO1` (configuration not stated)?
Six1-Eya2 inh: -23.1; p53 reactivator: -20.8%; VP16 counter: 1.12µM*; CtBP-E1A inh: 0.7; RORg inh: 1.26µM*

How did CC(O)CNCCNCc1c(OCc2ccccc2)ccc2ccccc12 (configuration not stated) do in these assays?
Six1-Eya2 inh: 17.5; p53 reactivator: -12.8%; VP16 counter: 22.4µM*; CtBP-E1A inh: 50.6; RORg inh: inconclusive

Results for Fc1ccccc1Cc1noc(CN2CCC(OCc3cccnc3)CC2)n1 ?
Six1-Eya2 inh: 6.2; p53 reactivator: 4.0%; VP16 counter: -3.6%; CtBP-E1A inh: 2.0; RORg inh: 1.2%

How did O=C1NCN(c2ccccc2)C12CCN(CCCC(c1ccc(F)cc1)c1ccc(F)cc1)CC2 do in these assays?
Six1-Eya2 inh: 0.0; p53 reactivator: -7.8%; VP16 counter: 17.8µM*!; CtBP-E1A inh: -22.0; RORg inh: 12.6µM*!

How did COc1ccc(N=Nc2nc(-c3ccccc3)c(-c3ccccc3)[nH]2)cc1 do in these assays?
Six1-Eya2 inh: -69.8*; p53 reactivator: 3.5%; VP16 counter: 2.82µM*; CtBP-E1A inh: 1.7; RORg inh: 2.24µM*

How did O=C(Nc1nc2ccccc2n1CCN1CCCCC1)c1ccco1 do in these assays?
Six1-Eya2 inh: -27.4; p53 reactivator: -5.2%; VP16 counter: inconclusive; CtBP-E1A inh: -15.0; RORg inh: 0.0%[10 µM]

What do the screens show for `Cc1cc(C)c2[nH]c(C(=O)Nc3ccc(F)cc3Br)cc2c1`?
Six1-Eya2 inh: 2.2; p53 reactivator: 13.2%; VP16 counter: inconclusive; CtBP-E1A inh: -0.6; RORg inh: inconclusive

How did CNC(=O)C1Cc2c(-c3ccccc3Oc3ccccc3)ccnc2O1 (configuration not stated) do in these assays?
Six1-Eya2 inh: 14.3; CtBP-E1A inh: -3.3

How did Cc1cncc(NCc2ccc3c(c2)OCO3)n1 do in these assays?
Six1-Eya2 inh: -5.7; CtBP-E1A inh: -3.5

How did CC(C)CNC(=S)N1CCN(C(c2ccccc2)c2ccccc2)CC1 do in these assays?
Six1-Eya2 inh: -2.0; p53 reactivator: 3.9%; VP16 counter: inconclusive; CtBP-E1A inh: -3.5; RORg inh: 12.6µM*

How did Cc1cccc(NC(=S)NCc2ccco2)c1C do in these assays?
Six1-Eya2 inh: -13.1; p53 reactivator: -14.1%; VP16 counter: 11.2µM*; CtBP-E1A inh: -19.7; RORg inh: 7.94µM*

Results for CN(C)c1ccc(C(=O)NNC(=O)c2ccc(Cl)cc2)cc1 ?
Six1-Eya2 inh: 2.4; p53 reactivator: -2.7%; VP16 counter: -10.8%; CtBP-E1A inh: 1.2; RORg inh: -1.7%

What do the screens show for `CCOC(=O)c1cc(C(C)(C)C)oc1CNC(=O)c1c(C)oc2c1CCCC2`?
Six1-Eya2 inh: -3.4; p53 reactivator: 0.7%; VP16 counter: -17.8%; CtBP-E1A inh: -2.7; RORg inh: 93.8%

How did COc1cccc(N2CCN(C(=S)Nc3ccccc3OC)CC2)c1 do in these assays?
Six1-Eya2 inh: -10.9; p53 reactivator: 6.2%; VP16 counter: 5.8%; CtBP-E1A inh: 3.8; RORg inh: -15.1%

How did Cc1ccc2nc(-c3ccc(NC(=O)C4CCCO4)cc3)[nH]c2c1 (configuration not stated) do in these assays?
Six1-Eya2 inh: -9.4; p53 reactivator: 7.9%; VP16 counter: 7.08µM*; CtBP-E1A inh: -7.7; RORg inh: 6.31µM*

Results for COc1ccccc1-c1cn[nH]c1-c1ccc(OCc2ccccc2F)cc1O ?
Six1-Eya2 inh: -11.6; p53 reactivator: -11.8%; VP16 counter: inconclusive; CtBP-E1A inh: -3.3; RORg inh: 8.91µM*

What do the screens show for `COc1ccc(NC(=O)/C(C#N)=C\c2ccc(-c3cccc(C(=O)O)c3C)o2)cc1`?
Six1-Eya2 inh: -22.0; p53 reactivator: 7.3%; VP16 counter: inconclusive; CtBP-E1A inh: -17.0; RORg inh: 3.98µM*

How did O=C(O)c1cc(-c2ccc3ccccc3n2)nc2ccccc12 do in these assays?
Six1-Eya2 inh: -5.9; p53 reactivator: 3.1%; VP16 counter: 11.2µM*; CtBP-E1A inh: -1.4; RORg inh: 5.01µM*

How did CCCN(Cc1ccccc1)C(=S)Nc1cccc(C)c1C do in these assays?
Six1-Eya2 inh: 6.7; p53 reactivator: -2.6%; VP16 counter: -4.6%; CtBP-E1A inh: 7.0; RORg inh: inconclusive

How did COC(=O)c1ccccc1S(=O)(=O)NNC(=O)Nc1ccccc1 do in these assays?
Six1-Eya2 inh: 0.3; p53 reactivator: 8.1%; VP16 counter: inconclusive; CtBP-E1A inh: 0.0; RORg inh: 11.2µM*

How did COC1=C(Nc2ccc(C)cc2)C(=O)c2ccccc2C1=O do in these assays?
Six1-Eya2 inh: -86.0*; p53 reactivator: -29.7%; VP16 counter: -7.6%; CtBP-E1A inh: -90.2*; RORg inh: 10.2%

What do the screens show for `COc1ccc(C(=O)Nc2cc(C(=O)c3ccccc3)c(C)oc2=O)cc1`?
Six1-Eya2 inh: -6.9; p53 reactivator: -58.3%; VP16 counter: 10µM*; CtBP-E1A inh: -3.2; RORg inh: -103.8%

How did COc1ccc(-c2nnc3n2N=C(c2c(OC)cccc2OC)CS3)cc1 do in these assays?
VP16 counter: -0.6%; RORg inh: -0.1%

How did Cc1ccc(C(=O)N/N=C\c2ccc(-c3ccc(Cl)cc3)o2)cn1 do in these assays?
Six1-Eya2 inh: -4.9; p53 reactivator: 2.1%; VP16 counter: 10µM*; RORg inh: 2.51µM*

What do the screens show for `O=C(Nc1nc2ccccc2n1CCOc1ccccc1)c1ccco1`?
Six1-Eya2 inh: -11.2; p53 reactivator: 0.7%; VP16 counter: 5.01µM*; CtBP-E1A inh: -6.1; RORg inh: 2µM*

How did CC(C)(C)OC(=O)[C@H](Cc1ccccc1)NC(=O)c1nc[nH]c1C(=O)NCCCCCN do in these assays?
Six1-Eya2 inh: -0.4; p53 reactivator: -6.1%; CtBP-E1A inh: -20.6

What do the screens show for `Cc1cccc(OCc2n[nH]c(=S)n2-c2ccccc2)c1`?
Six1-Eya2 inh: 5.1; p53 reactivator: -0.9%; VP16 counter: inconclusive; CtBP-E1A inh: inconclusive; RORg inh: 2.24µM*

Results for Cn1cc(C(=O)N/N=C/c2cccc([N+](=O)[O-])c2)c2ccccc21 ?
Six1-Eya2 inh: 0.2; p53 reactivator: -0.8%; VP16 counter: 5.7%; CtBP-E1A inh: 4.2; RORg inh: 3.9%

What do the screens show for `COc1ccc(-c2ccc3c(c2)S(=O)(=O)c2cccc(C(=O)N4CCN(c5c(Cl)cncc5Cl)CC4)c2C3=O)cc1OC`?
Six1-Eya2 inh: -9.8; p53 reactivator: -2.1%; CtBP-E1A inh: -14.9

What do the screens show for `Cc1ccc(O)c(-c2cc(-c3ccccc3[N+](=O)[O-])[nH]n2)c1`?
Six1-Eya2 inh: -13.4; p53 reactivator: inconclusive; VP16 counter: inconclusive; CtBP-E1A inh: -3.6; RORg inh: inconclusive
